{"source": "PubChem BioAssay AID463173", "about": "(ICCB-Longwood Screening Facility, Harvard Medical School, 2010)", "note": "Among all 52,000 compounds or so, about 4,300 (8.3%) were called active. The sample holds actives, similar compounds and a random draw of the others, so the mix is not that of the screen. A number with no mark means an inactive call. No stated cut-off is given here; in the data, active means survival mostly below about 52% (no sharp cut-off); inactive means mostly above about 56%."}
{"tested_on": "DeltatarO mutant", "test": "S. aureus survival, RN4220 and DeltatarO strains – OD600, teichoic acid synthesis inhibitors, primary screen (AID 463173)", "settings": "S. aureus RN4220 wild type/DeltatarO growth, OD600, 18 h, stronger effect = lower value, screened at 18.75 µg/mL (by protocol)"}
{"compound": "CCOC(=O)c1sc2ccccc2c1S(=O)(=O)Nc1ccc(N(C)C)cc1", "survival": "126%"}
{"compound": "Oc1c(C(c2ccccc2Cl)N2CCOCC2)sc2nc(-c3ccco3)nn12", "note": "(stereo not drawn)", "survival": "0% (active)"}
{"compound": "CCC(c1nnnn1CCc1ccccc1)N(Cc1ccco1)Cc1cc2cc(C)ccc2[nH]c1=O", "note": "(stereo not drawn)", "survival": "62%"}
{"compound": "CSc1ccccc1NC(=O)CSc1ncccn1", "survival": "108%"}
{"compound": "CCOC(=O)c1c(-c2ccc(C)cc2)csc1NC(=O)c1cc(=O)c2ccc(C)cc2o1", "survival": "109%"}
{"compound": "CCCCCCn1c(CNC(=O)c2ccccc2)nc2ccccc21", "survival": "66%"}
{"compound": "COc1ccc(N2CCN(C(=O)Nc3cn(CC(C)C)c(=O)c4ccccc34)CC2)cc1", "survival": "83%"}
{"compound": "CCOC(=O)c1cccc(NC(=O)c2cc(S(=O)(=O)N3CCCCCC3)cn2C)c1", "survival": "74%"}
{"compound": "O=C(CNC(=O)c1ccccc1)OCc1cc(=O)n2nc(C3CCCCC3)sc2n1", "survival": "90%"}
{"compound": "CCOc1ccc(NC(=O)CSc2nc3c([nH]c4ccccc43)c(=O)n2-c2cc(C)cc(C)c2)cc1", "survival": "89%"}
{"compound": "CCOc1ccccc1NC(=O)c1c(C)cc(C)nc1SCC(=O)c1cccc(OC)c1", "survival": "40% (active)"}
{"compound": "COc1ccccc1N1CCN(C(=O)c2cnc(N3CCOCC3)c3ccccc23)CC1", "survival": "78%"}
{"compound": "Cc1ccc(-n2c3nc(=O)[nH]c(=O)c-3cc3c(C)nn(-c4ccccc4)c32)cc1Cl", "survival": "85%"}
{"compound": "O=C(Cn1c(=O)c(CNc2ccccc2)cc2cc3c(cc21)OCCO3)Nc1ccccc1Cl", "survival": "131%"}
{"compound": "COc1ccc(Cn2c(CNC(=O)Cc3cccc([N+](=O)[O-])c3)nc3cccnc32)cc1", "survival": "-5% (active)"}
{"compound": "CNC(=O)c1c(NC(=O)c2cc(=O)c3ccccc3o2)sc2c1CCC2", "survival": "94%"}
{"compound": "Cc1ccc(CNC(=O)c2sc3nc(-c4ccccc4)cn3c2C)cc1", "survival": "123%"}
{"compound": "Cc1nn(-c2nc(-c3ccc(F)cc3)cc(C(F)(F)F)n2)c(C)c1Br", "survival": "-2% (active)"}
{"compound": "CCOc1ccc(NC(=O)c2c(NC(=O)Cc3ccccc3)sc3c2CCC(C)C3)cc1", "note": "(stereo not drawn)", "survival": "46%"}
{"compound": "O=S(=O)(NCc1ccccc1)c1ccc(-c2cnc(C3CC3)o2)cc1", "survival": "71%"}
{"compound": "COc1ccccc1NC(=O)C1=C(C)Nc2nc3ccccc3n2C1c1cccc(OC)c1OC", "note": "(stereo not drawn)", "survival": "70%"}
{"compound": "CCc1ccc(CNC(=O)CCCN2C(=O)CCn3nc(-c4cccn4C)cc32)cc1", "survival": "72%"}
{"compound": "Cc1cccc(-n2cnc3cc(C(=O)NC4CCCCCC4)ccc32)c1", "survival": "106%"}
